Source: PubChem BioAssay (EPA / NIEHS)
Where “and” joins values, the source holds several entries; their conditions need not be identical. Identical values can stand only once. Inconclusive results are not listed. More than one record can exist for a structure, and the calls need not agree. Calls of active or inactive are those of the source. Rule for the calls, unless noted: active = hit-call score of the fitted dose curve at least 0.9, where 1 is the maximum; inconclusive = response in the unintended direction; inactive = score below 0.9.

Columns and labels:
[1] = read-out: TIMP1, TIMP1 (gene 7076); assay: LTEA_HepaRG_TIMP1: Life Technologies and Expression Analysis (LTEA) Assay for TIMP1 using HepaRG (AID 2283534; active = hit-call score of the fitted dose curve at least 0.9, where 1 is the maximum; inactive = score below 0.9); settings: mRNA level, 48 h; actives raise or lower the signal
Method in brief: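 Bidirectional change in TIMP1 transcript versus 0.5% DMSO, measured by TaqMan qRT-PCR with three housekeeping genes for normalization. HepaRG human liver cells dosed 48 h in duplicate, top concentration 100 uM with half-log dilutions.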

[2] = read-out: Tumor necrosis factor receptor 1 (TNFRSF1A), TNFRSF1A (gene 7132); assay: LTEA_HepaRG_TNFRSF1A: Life Technologies and Expression Analysis (LTEA) Assay for Tumor necrosis factor receptor 1 (TNFRSF1A) using HepaRG (AID 2283535; active = hit-call score of the fitted dose curve at least 0.9, where 1 is the maximum; inactive = score below 0.9); settings: mRNA level, 48 h; actives raise or lower the signal
Method in brief: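 mRNA measured by qRT-PCR (TaqMan, Fluidigm arrays) against ACTB/GAPDH/POLR2A housekeepers after 48 h chemical exposure of HepaRG cells. Top concentration 100 uM, half-log 8-point series, duplicates; vehicle 0.5% DMSO, both fit directions.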

[3] = read-out: Thyroid Hormone Responsive (THRSP), THRSP (gene 7069); assay: LTEA_HepaRG_THRSP: Life Technologies and Expression Analysis (LTEA) Assay for Thyroid Hormone Responsive (THRSP) using HepaRG (AID 2283536; active = hit-call score of the fitted dose curve at least 0.9, where 1 is the maximum; inactive = score below 0.9); settings: mRNA level, 48 h; actives raise or lower the signal
Method in brief: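 mRNA induction or loss relative to 0.5% DMSO vehicle was fitted bidirectionally across an eight-point curve whose highest exposure was 100 uM. Human HepaRG liver cells received chemicals in duplicate over 48 h before RNA extraction.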

[4] = read-out: Cellular tumor antigen p53 (Homo sapiens) (UniProt P04637); assay: LTEA_HepaRG_TP53: Life Technologies and Expression Analysis (LTEA) Assay for Tumor Protein P53 (TP53) using HepaRG (AID 2283537; active = hit-call score of the fitted dose curve at least 0.9, where 1 is the maximum; inactive = score below 0.9); settings: mRNA level, 48 h; actives raise or lower the signal
Method in brief: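 TP53 transcript measured by qRT-PCR, normalized to three housekeeping genes, after 48 h treatment of human HepaRG cultures with chemicals from 100 uM downward in half-log steps (0.5% DMSO vehicle, serum-free induction medium). Up- or down-regulation fitted against DMSO.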

[5] = read-out: UDP glucuronosyltransferase (UGT1A1), UGT1A1 (gene 54658); assay: LTEA_HepaRG_UGT1A1: Life Technologies and Expression Analysis (LTEA) Assay for UDP glucuronosyltransferase (UGT1A1) using HepaRG (AID 2283538; active = hit-call score of the fitted dose curve at least 0.9, where 1 is the maximum; inactive = score below 0.9); settings: mRNA level, 48 h; actives raise or lower the signal
Method in brief: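 Human liver HepaRG cultures receive test chemical for 48 h, up to 100 uM in 0.5% DMSO, with phenobarbital induction controls. UGT1A1 mRNA is measured by qRT-PCR and normalized to ACTB, GAPDH and POLR2A.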

[6] = read-out: X-box binding protein 1 (XBP1), XBP1 (gene 7494); assay: LTEA_HepaRG_XBP1: Life Technologies and Expression Analysis (LTEA) Assay for X-box binding protein 1 (XBP1) using HepaRG (AID 2283540; active = hit-call score of the fitted dose curve at least 0.9, where 1 is the maximum; inactive = score below 0.9); settings: mRNA level, 48 h; actives raise or lower the signal
Method in brief: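 XBP1 transcript by qRT-PCR (housekeeping-normalized: ACTB, GAPDH, POLR2A) after 48 h chemical treatment of HepaRG cells, 8-point half-log series topping at 100 uM, vehicle 0.5% DMSO. Gain and loss of signal fitted relative to DMSO.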

[7] = LTEA_HepaRG_LDH_cytotoxicity: Cytotoxicity Assessment in the Life Technologies and Expression Analysis (LTEA) Assay (AID 2283563);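 for AC50: LDH activity released into spent culture medium as a marker of cell death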
Method in brief: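 LDH release into culture medium read after 48 h chemical treatment of HepaRG cells. Duplicate wells, eight-point half-log series topping at 100 uM, 0.5% DMSO vehicle and baseline.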

[8] = TOX21_p53_BLA_p2_viability: Viability Assessment in the Tox21 HCT-116 p53 Agonism Beta-lactamase Assay, Phase 2 (AID 2283591);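 note: compound exposure lasted 16 h at 37 °C; actives lower the ATP signal meaning cytotoxicity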
Method in brief: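 Cytotoxicity readout: CellTiter-Glo ATP luminescence, 30 min at room temperature, after the beta-lactamase read. Cells were HCT116 exposed 16 h at 37C to compounds pin-transferred at 217-fold dilution from DMSO stocks.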

[9] = TOX21_p53_BLA_p3_viability: Viability Assessment in the Tox21 HCT-116 p53 Agonism Beta-lactamase Assay, Phase 3 (AID 2283593);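 note: cells exposed to compound for 16 h before reading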
Method in brief: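 Cellular ATP was quantified by CellTiter-Glo luminescence, read after 30 min at room temperature. Beforehand, HCT116 cells (4000/well) received compound 5 h post-seeding, 217-fold diluted from DMSO, then incubated 16 h at 37C.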

[10] = biological target: Cellular tumor antigen p53 (Homo sapiens) (UniProt P04637); assay: TOX21_p53_BLA_p5_ratio: Tox21 HCT-116 p53 Agonism Beta-lactamase Assay, Ratio, Phase 5 (AID 2283599)
Chain of Cellular tumor antigen p53 (Homo sapiens) (P04637 whole entry, looked up): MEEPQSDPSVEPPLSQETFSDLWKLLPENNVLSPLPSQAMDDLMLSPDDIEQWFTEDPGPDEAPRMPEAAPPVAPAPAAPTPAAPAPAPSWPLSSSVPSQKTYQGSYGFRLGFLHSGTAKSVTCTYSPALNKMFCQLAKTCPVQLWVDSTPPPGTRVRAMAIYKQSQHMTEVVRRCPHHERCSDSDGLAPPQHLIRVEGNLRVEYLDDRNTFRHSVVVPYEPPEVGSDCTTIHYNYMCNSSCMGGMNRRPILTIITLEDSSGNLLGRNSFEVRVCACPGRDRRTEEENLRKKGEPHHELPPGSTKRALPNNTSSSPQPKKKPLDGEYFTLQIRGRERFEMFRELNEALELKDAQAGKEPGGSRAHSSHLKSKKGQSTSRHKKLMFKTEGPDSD
Method in brief: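 Beta-lactamase reporter ratio (blue 460 nm over green 530 nm, 405 nm excitation) after 2 h CCF4-AM loading, in HCT-116 cells exposed 16 h at 37 C to compounds pinned at 217-fold dilution. Increases relative to DMSO baseline scored.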

[11] = TOX21_p53_BLA_p5_viability: Viability Assessment in the Tox21 HCT-116 p53 Agonism Beta-lactamase Assay, Phase 5 (AID 2283600)
Method in brief: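 After the 460/530 nm beta-lactamase measurement, the wells received an ATP-detection luciferase reagent; signal was read 30 min later at RT. Compound treatment lasted 16 h on cells pre-incubated 5 h post-seeding.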

[12] = Tanguay_ZF_120hpf_YSE_legacy: (Legacy) Oregon State University Tanguay Lab 120 Hour Post-fertilization zebrafish Assay for Yolk Sac Edema (AID 2283634);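 for AC50: actives raise the incidence of yolk sac edema above the DMSO baseline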
Method in brief: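 Presence or absence of yolk sac edema was recorded at 120 hpf in surviving larvae. These were wild-type Tropical 5D embryos, chorion removed at 4 hpf, held in static exposure at 28C from 6 hpf with 0.64% DMSO vehicle.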

[13] = Tanguay_ZF_120hpf_AXIS_legacy: (Legacy) Oregon State University Tanguay Lab 120 Hour Post-fertilization zebrafish Assay for Body Axis Malformation (AID 2283635);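 for AC50: potency for an increased fraction of larvae scored with body axis malformation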
Method in brief: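 Binary scoring of axis defects at 120 hpf under brightfield, fitted positive versus DMSO. Tropical 5D embryos, chorion removed by pronase at 4 hpf, were singly exposed in sealed, dark plates at 28C from 6 hpf; DMSO 0.64% final.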

[14] = Tanguay_ZF_120hpf_EYE_legacy: (Legacy) Oregon State University Tanguay Lab 120 Hour Post-fertilization zebrafish Assay for Eye Malformation (AID 2283636)
Method in brief: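 Read-out is binary presence or absence of eye malformation, scored by brightfield microscopy at 120 hpf. Single larvae were exposed from 6 hpf in embryo medium containing 0.64% DMSO, with DMSO as baseline.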

[15] = read-out: UDP glucuronosyltransferase (UGT1A6), UGT1A6 (gene 54578); assay: LTEA_HepaRG_UGT1A6: Life Technologies and Expression Analysis (LTEA) Assay for UDP glucuronosyltransferase (UGT1A6) using HepaRG (AID 2283539; active = hit-call score of the fitted dose curve at least 0.9, where 1 is the maximum; inactive = score below 0.9); settings: mRNA level, 48 h; actives raise or lower the signal
Method in brief: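 Expression was quantified by TaqMan qRT-PCR on Fluidigm arrays with ACTB/GAPDH/POLR2A normalization and bidirectional fitting against 0.5% DMSO. HepaRG cells (~100,000/well) were treated in duplicate for 48 h at eight half-log concentrations up to 100 uM in serum-free induction medium.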

[16] = biological target: Cellular tumor antigen p53 (Homo sapiens) (UniProt P04637); assay: TOX21_p53_BLA_p4_ratio: Tox21 HCT-116 p53 Agonism Beta-lactamase Assay, Ratio, Phase 4 (AID 2283601)
Method in brief: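 Signal is the blue/green (460nm/530nm) ratio of cleaved versus uncleaved CCF4-AM substrate, read after 2 h substrate loading. Cells were HCT116 carrying the p53-responsive beta-lactamase reporter, dosed 16 h at 37C, 5% CO2; CellTiter-Glo measured in parallel.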

[17] = biological target: Cellular tumor antigen p53 (Homo sapiens) (UniProt P04637); assay: TOX21_p53_BLA_p2_ratio: Tox21 HCT-116 p53 Agonism Beta-lactamase Assay, Ratio, Phase 2 (AID 2283592)
Method in brief: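 Gain-of-signal p53 agonism was scored from the beta-lactamase FRET ratio (460/530 nm, 405 nm excitation) in HCT116 cells treated 16 h at 37C, 5% CO2, with DMSO serving as negative control and baseline.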

[18] = biological target: Cellular tumor antigen p53 (Homo sapiens) (UniProt P04637); assay: TOX21_p53_BLA_p3_ratio: Tox21 HCT-116 p53 Agonism Beta-lactamase Assay, Ratio, Phase 3 (AID 2283596)
Method in brief: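 HCT116 p53-bla cells (4000/well) given compound in DMSO (217-fold dilution) after 5 h, incubated 16 h at 37C. CCF4-AM substrate 2 h at room temperature; 460/530 nm emission ratio, gain fitted against DMSO.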

[19] = TOX21_p53_BLA_p4_viability: Viability Assessment in the Tox21 HCT-116 p53 Agonism Beta-lactamase Assay, Phase 4 (AID 2283597);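 note: hits lower the luminescence signal meaning cytotoxicity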
Method in brief: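 Following a 16 h exposure at 37C, the treated HCT116 wells were first read for the FRET ratio. They were then lysed with CellTiter-Glo, and ATP luminescence was recorded after 30 min at room temperature.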

[20] = Tanguay_ZF_120hpf_MORT_legacy: (Legacy) Oregon State University Tanguay Lab 120 Hour Post-fertilization zebrafish Assay for Mortality (AID 2283633)
Method in brief: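 Static waterborne exposure from 6 to 120 hpf at 28C of single dechorionated wild-type (5D) embryos per well, 0.64% DMSO final. Death recorded present/absent by brightfield at 24 and 120 hpf.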

Measured: AC50

CCCCC(CC)COC(=O)c1ccccc1C(=O)OCC(CC)CCCC (stereo unspecified)
active: [5] 9.29 µM
not listed: [15] | [16] | [17] | [18] | [19] | [20]
inactive: all other assays above

COP(=S)(OC)Oc1nc(Cl)c(Cl)cc1Cl
not listed: [17] | [18] | [19] | [20]
inactive: all other assays above

CCOC(=O)CC(SP(=S)(OC)OC)C(=O)OCC (stereo unspecified)
active: [9] 43.3 µM | [12] 37.4 µM | [13] 34.6 µM | [14] 38.7 µM
inactive: [1] | [3] | [4] | [5] | [15] | [6] | [7] | [8] | [9] | [10] | [11]

Cc1ccc(-c2c(Cl)nc(C#N)n2S(=O)(=O)N(C)C)cc1
active: [1] 22.4 µM | [3] 6.18 µM | [5] 37.4 µM | [6] 90.6 µM | [7] 8.94 µM | [8] 68.9 µM | [17] 8.72 µM | [18] 12.1 µM | [10] 20.1 µM
inactive: [4] | [9] | [11] | [12] | [13] | [14]

CCNc1nc(Cl)nc(NCC)n1
active: [5] 3.7 µM
not listed: [2] | [16] | [19] | [20]
inactive: all other assays above

N#Cc1cc(Br)c(O)c(Br)c1
active: [1] 10.2 µM | [2] 16.9 µM | [3] 22.6 µM | [4] 10.4 µM | [5] 17 µM | [6] 10.5 µM | [7] 66.8 µM | [10] 57.3 µM and 72.4 µM
inactive: [8] | [9] | [19] | [12] | [13] | [14]

Oc1ccccc1-c1ccccc1
not listed: [13] | [15] | [16] | [17] | [18] | [19] | [20]
inactive: all other assays above

C=CCC1=C(C)[C@@H](OC(=O)[C@@H]2[C@@H](C=C(C)C)C2(C)C)CC1=O
not listed: [2] | [7] | [13] | [17] | [19] | [20]
inactive: all other assays above

CCOP(=S)(OCC)SCn1c(=O)oc2cc(Cl)ccc21
not listed: [8] | [9] | [15] | [18] | [19] | [20]
inactive: all other assays above

CC(C)C1(C)N=C(c2nc3ccccc3cc2C(=O)O)NC1=O (stereo unspecified)
inactive: [1] | [3] | [4] | [5] | [15] | [6] | [8] | [10] | [12] | [14]

C=CC1(C)OC(=O)N(c2cc(Cl)cc(Cl)c2)C1=O (stereo unspecified)
active: [5] 22.7 µM
not listed: [9] | [16] | [17] | [18] | [19]
inactive: all other assays above

CCCCNC(=O)n1c(NC(=O)OC)nc2ccccc21
active: [5] 18.6 µM | [17] 11 µM and 9.55 µM | [18] 15.9 µM and 15.4 µM | [10] 20.5 µM and 12.3 µM | [16] 11.9 µM and 9.73 µM | [12] 52.3 µM | [14] 72.8 µM
not listed: [2] | [9] | [11] | [19] | [20]
inactive: all other assays above
